This note sets out measurements from PubChem BioAssay (EPA / NIEHS).

Results filed as inconclusive are left out. The source made the active and inactive calls. How the source made its calls, unless noted: active means hit-call score of the fitted dose curve at least 0.9, where 1 is the maximum; inconclusive means response in the unintended direction; inactive means score below 0.9.

Read-out in one experiment: not listed separately
Nature of the experiment: CEETOX_H295R_PROG_noMTC: CeeTox H295R High-throughput Steroidogenesis Assay for Progesterone (PROG), maximum tolerated concentration (MTC) filtered results only (AID 2283920; active means hit-call score of the fitted dose curve at least 0.9, where 1 is the maximum; inactive means score below 0.9). Particulars: actives raise or lower the signal. Summed up: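 H295R human adrenal cells were prestimulated 48 h with 10 uM forskolin, then exposed 48 h to test chemical (0.1% DMSO final). Progesterone in medium was quantified by HPLC-MS/MS; bidirectional fitting versus DMSO, concentrations not MTC-filtered.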
In the case of `COC(=O)C1CCC(C(=O)OC)CC1` (configuration not stated), the result was inactive.

For the molecule `CC(C)OC(=O)c1ccccc1C(=O)OC(C)C`, the result was inactive.

Consider `CCCCCCCOC(=O)c1ccccc1C(=O)OCCCCCCC`, for which the molecule was called inactive.

For another experiment, the system named is DIO1 (gene 1733). As to the kind of experiment: CCTE_GLTED_hDIO1: CCTE's human Deiodinase 1 (DIO1) Inhibition Assay, Great Lakes Toxicology and Ecology Division (GLTED) Lab (AID 2283987).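 Further: isolated human DIO1 enzyme in a cell-free setup rather than cells; enzyme activity read as free iodide liberated from substrate via Sandell-Kolthoff colorimetry.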
Settings: not given
The method, boiled down:
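Cell-free hDIO1 assay, triplicate plates. Absorbance of the Sandell-Kolthoff reaction reports enzyme-liberated iodide; iodinated chemicals or nitrite, iron and thiocyanate may interfere.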
By AC50 is commonly meant the midpoint of the concentration-response curve, whichever way the signal moves. With `O=C(O)C(F)(F)C(F)(F)C(F)(F)C(F)(F)C(F)(F)C(F)(F)C(F)(F)C(F)(F)C(F)(F)C(F)F`, the AC50 is 88.7 µM (active).

Take `C=CC(=O)OCC(F)(F)C(F)(F)C(F)(F)C(F)(F)COC(=O)C=C`: the AC50 is 5.82 µM (active).

Regarding `CC(Cc1ccc(O)c(O)c1)C(C)Cc1ccc(O)c(O)c1` (configuration not stated), the AC50 is 6.62 µM (active).

`O=C(Cl)C(F)(F)C(F)(F)C(F)(F)C(F)(F)C(F)(F)C(F)(F)C(F)(F)C(F)(F)F`: the concentration at half-maximal activity (AC50) was 165 µM (active).

Take `O=C(O)C(F)(F)C(F)(F)C(F)(F)C(F)(F)C(F)(F)C(F)(F)C(F)(F)C(F)(F)C(F)(F)C(F)(F)C(F)(F)C(F)(F)F`: the AC50 is 39 µM (active).

Consider `O=C(O)C(F)(F)C(F)(F)C(F)(F)C(F)(F)C(F)(F)C(F)(F)C(F)(F)C(F)(F)Cl`, for which the outcome was inactive.

As for `O=C(O)C=C(C(F)(F)F)C(F)(F)F`, the AC50 is 20.2 µM (active).

In the case of `O=C(O)C(F)(F)C(F)(F)C(F)(F)C(F)(F)C(F)(F)C(F)(F)C(F)(F)C(F)(F)C(F)(F)C(F)(F)C(F)(F)C(F)(F)C(F)(F)F`, the half-maximal activity concentration (AC50) was 23.7 µM (active).

Take `CCN(Cc1cccc(S(=O)(=O)O)c1)c1ccc(C(=C2C=CC(=[N+](CC)Cc3cccc(S(=O)(=O)O)c3)C=C2)c2ccc(O)cc2S(=O)(=O)[O-])cc1`: the AC50 was 65 µM (active).
